A short description of assay [1]: A High-Content qHTS Against Drug Library for the Identification of Small Molecules that Inhibit DYT1 Early Onset Primary Dystonia-Associated Cell Pathology (AID 1645839; calls by dose curve; note: series mostly up to about 46 µM). The method in brief: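 Flp-In T-REx 293 cells with tetracycline-inducible EGFP-delE hTOR1A (WT EGFP-hTOR1A as reference), 800 cells/well; compound added with tetracycline, 48 h at 37 C. Fixed, permeabilized cells imaged; %pathology (punctate TorsinA) primary, cell count counterscreen.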
On the technique in general: In qHTS, concentration-response curves come from the screen itself.

The target of assay [2] is Cytochrome P450 2D6 (Homo sapiens) (UniProt P10635). Put plainly: Cytochrome P450 family 2 subfamily D member 6 (CYP2D6) small molecule antagonists: luciferase biochemical (cell-free) qHTS assay (AID 1645840). Note: nearly all actives have a fitted effect of over 55% in size. Note: potency is the fitted concentration of half-maximal effect. The method in brief: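 P450-Glo luminescent screen: recombinant CYP2D6 enzyme–proluciferin substrate mix preincubated with compound 10 min at room temperature, then NADPH regeneration added for 1 h at room temperature. Detection reagent added for 20 min; luciferin light read as relative luminescence units.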

Assay [3] deals with Cytochrome P450 2C9 (Homo sapiens) (UniProt P11712). Kind of assay: Cytochrome P450 family 2 subfamily C member 9 (CYP2C9) small molecule antagonists: luciferase biochemical (cell-free) qHTS assay (AID 1645842). Note: nearly all actives have a fitted effect of over 55% in size. Note: potency is the fitted concentration of half-maximal effect. Put shortly: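 Luminescence, after 20 min with luciferin detection reagent, reflected CYP2C9 turnover during a 1 h NADPH-driven reaction at 37C. Enzyme-substrate mix contained 0.4% bovine serum albumin and was preincubated with compound 10 min at room temperature.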

The nature of assay [4]: Primary qHTS for inhibitors of nuclear receptor binding SET domain protein 2 (NSD2) in an isogenic RCH-ACV NSD2 p.E1099K mutant (9B) (AID 1645876; active = well fitted curve in the direction sought with a large enough effect; an effect the other way counts as inactive or inconclusive; note: nearly all actives have a fitted effect of over 70% in size; note: potency is the fitted concentration of half-maximal effect).

Molecules are shown by their SMILES. Results filed as inconclusive are left out. The source made the active and inactive calls. Unless noted, calls come from the whole dose curve; as a rule, active = well fitted curve in the direction sought with a large enough effect in the repeat runs; inconclusive = weak or mixed curves; inactive = no such curve, though single readings can be large; an effect the other way counts as inactive or inconclusive.

Twelve molecules from PubChem BioAssay (NCATS) can be followed below.

Sequence of Cytochrome P450 2D6 (Homo sapiens) (P10635 whole entry, looked up): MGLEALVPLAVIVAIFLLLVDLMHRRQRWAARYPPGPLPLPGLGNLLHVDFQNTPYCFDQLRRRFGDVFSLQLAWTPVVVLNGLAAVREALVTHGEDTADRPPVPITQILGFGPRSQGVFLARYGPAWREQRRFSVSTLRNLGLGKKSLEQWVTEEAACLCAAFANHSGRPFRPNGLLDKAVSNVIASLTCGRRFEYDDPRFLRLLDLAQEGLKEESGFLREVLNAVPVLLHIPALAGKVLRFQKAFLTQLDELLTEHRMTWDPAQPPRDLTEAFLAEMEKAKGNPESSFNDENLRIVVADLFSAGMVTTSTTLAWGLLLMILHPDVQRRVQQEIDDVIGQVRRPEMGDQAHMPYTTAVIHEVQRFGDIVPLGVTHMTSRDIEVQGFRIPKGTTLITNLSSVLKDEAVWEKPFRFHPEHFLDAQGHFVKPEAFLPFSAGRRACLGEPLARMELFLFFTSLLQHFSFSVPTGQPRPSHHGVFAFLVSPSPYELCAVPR
Sequence of Cytochrome P450 2C9 (Homo sapiens) (P11712 whole entry, looked up): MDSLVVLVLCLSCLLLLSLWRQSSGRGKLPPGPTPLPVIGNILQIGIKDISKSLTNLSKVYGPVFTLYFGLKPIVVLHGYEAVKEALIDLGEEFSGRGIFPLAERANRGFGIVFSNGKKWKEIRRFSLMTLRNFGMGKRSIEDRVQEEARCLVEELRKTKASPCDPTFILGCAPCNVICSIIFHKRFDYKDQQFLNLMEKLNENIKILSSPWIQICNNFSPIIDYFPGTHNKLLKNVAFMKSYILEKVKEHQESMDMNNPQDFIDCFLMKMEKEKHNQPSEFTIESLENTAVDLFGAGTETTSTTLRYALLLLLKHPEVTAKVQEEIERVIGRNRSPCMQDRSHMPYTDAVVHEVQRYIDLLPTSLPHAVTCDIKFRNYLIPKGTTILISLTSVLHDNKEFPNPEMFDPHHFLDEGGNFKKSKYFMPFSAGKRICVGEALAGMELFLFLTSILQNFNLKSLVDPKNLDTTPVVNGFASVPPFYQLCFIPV

Consider `O=C1c2ccccc2CCc2ccccc21`, for which the Potency entry in assay [1], in assay [2], in assay [3] and in assay [4] was “inactive” each time.
Regarding `COC(=O)c1cc(Cl)ccc1NS(=O)(=O)C(F)(F)F`, the Potency entry in assay [1], in assay [2], in assay [3] and in assay [4] was “inactive” throughout.
For `CN1N=C(C(N)=O)CCC1=O`, the Potency entry in assay [1], in assay [2], in assay [3] and in assay [4] was “inactive” in each case.
On to `Oc1ccccc1-c1nnco1`, for which the Potency entry in assay [1], in assay [2], in assay [3] and in assay [4] was “inactive” in each case.
In the case of `O=C(O)CCCC[P+](c1ccccc1)(c1ccccc1)c1ccccc1`, the Potency result in assay [1], in assay [2], in assay [3] and in assay [4] was “inactive” in each case.
Regarding `CC(=O)OC[C@H]1O[C@@H](OC(C)=O)[C@H](OC(C)=O)[C@@H]1OC(C)=O`, the Potency entry in assay [1], in assay [2], in assay [3] and in assay [4] was “inactive” throughout.
For `CN(C)CCN1CCN(c2cccc(Cl)c2)C1=O`, the Potency entry in assay [1], in assay [3] and in assay [4] was “inactive” throughout. Besides, the Potency in assay [2] is 15.5 µM (active).
Turning to `CC1(C)S[C@@H]2[C@H](NC(=O)C(c3ccccc3)S(=O)(=O)O)C(=O)N2[C@H]1C(=O)O` (stereo partly drawn), the Potency entry in assay [1], in assay [2], in assay [3] and in assay [4] was “inactive” throughout.
For `N#C/C(=C1/SC[C@@H](c2ccc(Cl)cc2Cl)S1)n1ccnc1`, the Potency entry in assay [1] was “inactive”. The Potency in assay [2] is 0.0871 µM (active); in assay [3] it was 0.436 µM (active); in assay [4] it was 13.3 µM (active).
For `Cc1oc(=O)oc1COC(=O)[C@@H]1N2C(=O)[C@@H](NC(=O)[C@H](N)c3ccccc3)[C@H]2SC1(C)C` the same measures were “inactive”, “inactive”, “inactive” and “inactive”.
For `CC(=O)Nc1ccn(C2COC(COC(=O)c3ccccc3)O2)c(=O)n1` (stereo not drawn) the same measures were “inactive”, “inactive”, “inactive” and 10.6 µM (active).
For `C#Cc1ccc(-c2ccccc2F)cc1`, the Potency entry in assay [1] and in assay [4] was “inactive” in each case. In addition, the Potency in assay [2] is 15.1 µM (active); in assay [3], 12 µM (active).
